Screening results as filed in PubChem BioAssay.
BL2 CD40 inh – CD40 pathway inhibition in BL2 cells | BL2 NF-kB luciferase reporter, CD40L-induced, 4 h | inhibition, % at 10 µM | 83,000 tested, 0.94% active | AID 1053188;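 active means mean inhibition of at least 50% with a set share of replicates also reaching that level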;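 further: 0% = neutral control wells and 100% = IKK inhibitor VII at 50 µM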
An asterisk follows results filed as active; [ ] = remark or other dose. Only a selection was taken, and hits are over-represented in it overall.

SMILES | BL2 CD40 inh
Cc1sc2ncnc(SCc3ccco3)c2c1C | 4
COc1ccc(S(=O)(=O)N(C)C[C@@H]2Oc3c(NC(=O)Nc4c(C)noc4C)cccc3C(=O)N([C@H](C)CO)C[C@H]2C)cc1 | -5[25 µM]
C[C@H]1CN([C@@H](C)CO)C(=O)c2cccc(NC(=O)Nc3cccc4ccccc34)c2O[C@H]1CN(C)Cc1ccc(C(=O)Nc2ccccc2N)cc1 | -46
COc1ccccc1C#Cc1ccc2c(c1)[C@H]1[C@H](CCN1C(=O)CN1CCOCC1)[C@H](CO)N2 | -42[25 µM]
O=C(C1CCCC1)N1CC(=O)N2[C@H](C1)[C@@H](c1ccc(C#CCc3ccccc3)cc1)[C@@H]2CO | 51*
C[C@@H]1CCCCO[C@@H](CN(C)Cc2ccc(Cl)c(Cl)c2)[C@H](C)CN([C@H](C)CO)C(=O)c2cc(NS(=O)(=O)c3cccs3)ccc2O1 | 58*[25 µM]
O=S(=O)(c1ccccc1F)N1CC[C@H]2[C@H](CO)Nc3ccc(-c4ccccc4)cc3[C@H]21 | 0
O=C1CN(S(=O)(=O)Cc2ccccc2)C[C@@H]2[C@@H](c3ccc(C#CC4CC4)cc3)[C@@H](CO)N12 | 8
CN1C[C@H]2[C@@H](c3ccccc31)[C@@H](CO)N2C(=O)C1CC1 | 10
CN1[C@@H]2Cn3c(ccc(/C=C/c4ccccc4)c3=O)[C@H]1[C@@H](C(=O)NC1CCCC1)[C@@H]2CO | 9
CCS(=O)(=O)N(C)[C@H]1c2cc(C#N)ccc2OC(C)(C)[C@@H]1O | 2[25 µM]
O=C(C[C@@H]1C[C@H]2c3cc(NS(=O)(=O)c4ccccc4)ccc3O[C@H]2[C@H](CO)O1)NCC(F)(F)F | -1[25 µM]
COc1ccc(-c2nc(-c3ccccn3)ncc2S(C)(=O)=O)cc1 | 9
CC(C)C1C(=O)N(S(C)(=O)=O)[C@@H]2CCN(C(=O)/C=C/CN3CCCCC3)[C@@H]12 (some centres not stated) | -5[25 µM]
CN(C)C(=O)[C@H]1[C@H](CO)[C@H]2Cn3c(ccc(/C=C/c4ccccc4)c3=O)[C@H]2N1C(=O)c1cccnc1 | -2[25 µM]
C[C@@H]1CN([C@H](C)CO)C(=O)c2c(c3ccccc3n2C)-c2ccccc2CO[C@H]1CN(C)C(=O)Nc1cccc(C(F)(F)F)c1 | 38[25 µM]
COc1cccc(NC(=O)N(C)C[C@@H]2Oc3ncc(/C=C/c4ccccc4)cc3C(=O)N([C@H](C)CO)C[C@@H]2C)c1 | 22[25 µM]
Cc1cccc(-c2ccc([C@@H]3[C@@H](CO)N4CCCCN(S(=O)(=O)c5ccccc5F)C[C@@H]34)cc2)c1 | -16[25 µM]
Cn1nc(-c2ccc(Cl)cc2)nc2c(=O)n(C)c(=O)nc1-2 | 84*
COc1ccc2c3c(n(C)c2c1)[C@H](CO)N(C(=O)Nc1ccc(F)cc1)CC31CCN(S(=O)(=O)c2cccc(C)c2)CC1 | 44[25 µM]
CC(C)(C)N1CC(c2nc3ccccc3n2Cc2ccccc2)CC1=O (configuration not stated) | 14
Nc1ncnc(Sc2ncccn2)c1[N+](=O)[O-] | 84*
CC(=O)Nc1ccc(S(=O)(=O)CC(=O)CS(=O)(=O)c2ccc(NC(C)=O)cc2)cc1 | 5
Cc1nn2c(NCc3cccnc3)c3c(nc2c1-c1ccccc1)CCC3 | 13
C[C@@H]1CN([C@H](C)CO)C(=O)c2cc(NC(=O)Nc3ccc(C(F)(F)F)cc3)ccc2O[C@@H](C)CCCCO[C@@H]1CN(C)CC1CCCCC1 | 43[25 µM]
SMILES | BL2 CD40 inh
CC(=O)N(C(C)=O)c1ncnc2c1c(-c1ccc(Cl)cc1)nn2C(C)(C)C | 55*
CC(C)C#Cc1ccc([C@@H]2[C@@H](C#N)N(C(=O)c3ccccn3)[C@@H]2CO)cc1 | -11[25 µM]
COCC(=O)N1[C@H](C#N)[C@@H](c2ccc(-c3cccc(F)c3)cc2)[C@@H]1CO | -23[25 µM]
COc1ccc2c3c(n(C)c2c1)[C@H](CO)N(C(C)=O)CC31CCN(C(=O)Nc2ccccc2F)CC1 | 12[25 µM]
Cc1ccc(-n2ncc3c(N4CCN(c5ccccc5)CC4)ncnc32)c(C)c1 | 15
Cc1nn(Cc2ccccc2)c(C)c1C(=O)OCC(=O)c1cc(C)n(CC(F)(F)F)c1C | 11
CO[C@@H](CN(C)S(=O)(=O)c1ccc(Cl)cc1)[C@H](C)CN(Cc1ccccc1Cl)[C@@H](C)CO | 34*
C[C@H]1CN([C@@H](C)CO)C(=O)Cc2cc(NS(=O)(=O)c3ccc(F)cc3)ccc2O[C@H]1CN(C)Cc1ccncc1 | -4[25 µM]
COCCNC(=O)C[C@H]1CC[C@@H]2[C@@H](COc3ccc(NC(=O)Nc4cccc(F)c4)cc3C(=O)N2C)O1 | 16[25 µM]
COc1ccccc1-c1cn(CC[C@H]2CC[C@H](NC(=O)C3CCCC3)[C@@H](CO)O2)nn1 | -8
N#C/C(=C\c1ccc(O)c(O)c1)C(=O)NCCCc1ccccc1 | 1
O=C(C1CCCCC1)N1CC[C@@H]2[C@H](CO)Nc3ccc(Br)cc3[C@@H]21 | -16
O=C(Nc1ccc(F)cc1)N1C[C@@H]2[C@H](c3ccccc31)[C@H](CO)N2C(=O)c1ccncc1 | -22[25 µM]
CC(=O)Cn1c(CN2CCCC2)nc2ccccc2c1=O | 0
O=C(C1CCCC1)N1CC(=O)N2[C@@H](CO)[C@@H](c3ccc(C#CCc4ccccc4)cc3)[C@@H]2C1 | 55*
c1ccc(-c2noc(-c3ccco3)n2)nc1 | -71
Cc1ccccc1S(=O)(=O)N1[C@H](C#N)[C@H](c2ccc(C#CC3CCCC3)cc2)[C@H]1CO | 40*
C=C1C(=O)OC2C=C(CO)C3OC3C3OC3(C)CC(OC(=O)/C(=C/C)COC(C)=O)C12 (configuration not stated) | 101*
Cc1nc(-c2ccc(F)cc2)c(CC(=O)N(C)CC(=O)Nc2cccc(F)c2)s1 | 54*
NNC(=O)CCN1CCCCC1 | 6
COc1ccc(-c2ccc3n(c2=O)C[C@H]2[C@H](CO)[C@@H](C(=O)NC4CCC4)N(S(C)(=O)=O)[C@@H]32)cc1 | 11[25 µM]
COc1ccc(NC(=O)Nc2ccc3c(c2)[C@@H]2C[C@H](CC(=O)NC4CCCC4)O[C@@H](CO)[C@@H]2O3)cc1 | -1
COc1cccc(/C=C/C(=O)OCC(=O)NC2CCCCCCC2)c1 | 5
CCCCCC(=O)N/N=C/c1ccc([N+](=O)[O-])o1 | 7
O=C(NC1CCC1)[C@@H]1[C@@H](CO)[C@@H]2Cn3c(ccc(-c4ccncc4)c3=O)[C@@H]2N1CC1CC1 | -3[25 µM]
SMILES | BL2 CD40 inh
Nc1ccc(Sc2nnnn2-c2ccccc2)c(Cl)c1 | 4
CCOC(=O)CN(c1ccccn1)S(=O)(=O)c1ccccc1 | 3
C[C@H]1CN([C@@H](C)CO)C(=O)c2c(c3ccccc3n2C)-c2ccccc2CO[C@H]1CN(C)Cc1ccc(-c2ccccc2)cc1 | -11
c1ccc2c(c1)oc1c(Nc3ccc4c(c3)OCCO4)ncnc12 | -70
c1ccc2[nH]c(-c3ccc4c(c3)OCO4)nc2c1 | 14
Cn1cnnc1SCc1ccc(-c2ccc(Br)cc2)o1 | 80*
CC(=O)Nc1cccc2c1O[C@@H](CN(C)S(C)(=O)=O)[C@@H](C)CN(C)C2=O | 10
O=C(C1CCOCC1)N1C[C@@H]2N[C@H](C1)C2c1ccc(/C=C/c2ccccc2)cc1 (some centres not stated) | 40[25 µM]
C[C@H]1CCCCO[C@@H](CN(C)C(=O)Nc2ccc3c(c2)OCO3)[C@@H](C)CN([C@@H](C)CO)C(=O)c2cc(NS(=O)(=O)c3cccs3)ccc2O1 | -8
COc1ccc(-c2ccc([C@@H]3[C@@H](C#N)N[C@@H]3CO)cc2)cc1 | -26[25 µM]
COc1ccc(-c2cc(-c3ccccc3)c(C#N)c(S(C)=O)n2)cc1 (configuration not stated) | 76*
NNC(=O)c1cccc(COc2cccc(Br)c2)c1 | -57
C[C@@H]1CN([C@@H](C)CO)C(=O)c2cc(NC(=O)CCC(F)(F)F)ccc2O[C@@H](C)CCCCO[C@H]1CN(C)C(=O)Nc1cccc2ccccc12 | 6
COc1cccc(C#Cc2ccc([C@@H]3[C@@H](CO)N(C(=O)C4CCOCC4)[C@H]3C#N)cc2)c1 | 55*
C=CCOc1ccc2c(c1)CCC1C2CCC2(C)C(O)C(O)CC12 (configuration not stated) | -111
O=C(CN1C(=O)C2CCCCC2C1=O)Nc1nc2ccc(F)cc2s1 (configuration not stated) | -5
